Inconclusive results are not listed. Calls of active or inactive are those of the source. The calls were made as follows: active = hit-call score of the fitted dose curve at least 0.9, where 1 is the maximum; inconclusive = response in the unintended direction; inactive = score below 0.9.
Biological target: rat CYP2C13, Cyp2c13 (gene 171521) (UniProt P20814)
Experiment: NVS_ADME_rCYP2C13: NovaScreen (NVS) CYP450-related Enzyme Activity (ADME) Assay for rat CYP2C13 (AID 2283121)
Experimental: NVS_ADME_rCYP2C13 is a biochemical, single-readout assay that uses extracted gene-proteins in a cell-free assay. Measurements were taken 0.75 hour after chemical dosing in a 96-well plate.NVS_ADME_rCYP2C13 is one of one assay component(s) measured or calculated from the NVS_ADME_rCYP2C13 assay. It is designed to make measurements of enzyme activity, a form of enzyme reporter, as detected with fluorescence intensity signals by Fluorescence technology.Data from the assay component NVS_ADME_rCYP2C13 was analyzed into 1 assay endpoint. This assay endpoint, NVS_ADME_rCYP2C13, was analyzed in the positive analysis fitting direction relative to Acetonitrile as the negative control and baseline of activity. Using a type of enzyme reporter, loss-of-signal activity can be used to understand changes in the enzymatic activity as they relate to the gene Cyp2c13. Furthermore, this assay endpoint can be referred to as a primary readout, because this assay has produced multiple assay endpoints where this one serves a enzymatic activity function. To generalize the intended target to other relatable targets, this assay endpoint is annotated to the cyp intended target family, where the subfamily is xenobiotic metabolism.
Binding assays used specific radioligands (tritiated, iodinated) with non-radioactive competitive displacement ligands in agonist or antagonist protocols (as indicated) and various reference compounds and inhibitors to titrate specific binding to receptors and transporters. Most enzyme assays (CYPs, kinases, phosphatases, proteases, HDACs) used recombinant protein and specific substrates (fluorescence mostly, some colorimetric and radioactive) and inhibitors, followed by a biochemical separation of substrate and product. All assays for the biochemical HTS were initially run in duplicate at a single concentration (10 uM for CYP450 assays and 25 uM for all others). […] Each assay was run with positive and negative controls, and concurrent controls on every plate. The follow-up (secondary) screen tested active chemical-pairs in concentration series, as well as a few additional assays not tested in the primary screen, some selected negative inactives, and several cases re-run in the concentration series for confirmatory purposes.

Sequence of rat CYP2C13, Cyp2c13 (gene 171521) (P20814 whole entry, looked up): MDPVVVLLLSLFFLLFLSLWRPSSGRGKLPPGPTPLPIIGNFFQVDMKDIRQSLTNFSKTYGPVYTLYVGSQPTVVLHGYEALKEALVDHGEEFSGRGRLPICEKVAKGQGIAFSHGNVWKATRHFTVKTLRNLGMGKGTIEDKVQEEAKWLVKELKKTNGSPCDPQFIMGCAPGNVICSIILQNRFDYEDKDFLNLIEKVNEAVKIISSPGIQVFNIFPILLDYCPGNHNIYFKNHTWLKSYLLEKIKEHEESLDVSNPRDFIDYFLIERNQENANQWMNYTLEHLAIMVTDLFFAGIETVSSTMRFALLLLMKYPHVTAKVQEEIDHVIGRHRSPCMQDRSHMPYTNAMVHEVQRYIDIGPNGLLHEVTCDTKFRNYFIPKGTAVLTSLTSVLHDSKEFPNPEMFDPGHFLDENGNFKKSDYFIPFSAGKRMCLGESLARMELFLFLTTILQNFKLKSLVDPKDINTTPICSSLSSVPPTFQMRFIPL

Question: For `CCC(=O)Nc1ccc(Cl)c(Cl)c1`, which AC50 is on record?
Answer: Its AC50 is 5420 nM (active).

Question: For `CC[C@H](C)[C@H]1O[C@]2(C=C[C@@H]1C)C[C@@H]1C[C@@H](C/C=C(\C)[C@@H](O[C@H]3C[C@H](OC)[C@@H](O[C@H]4C[C@H](OC)[C@@H](NC)[C@H](C)O4)[C@H](C)O3)[C@@H](C)/C=C/C=C3\CO[C@@H]4[C@H](O)C(C)=C[C@@H](C(=O)O1)[C@]34O)O2`, which AC50 is on record?
Answer: The AC50 was 6310 nM (active).

Question: `CC(C)=CC1C(C(=O)OCN2C(=O)C3=C(CCCC3)C2=O)C1(C)C` (stereo not given) was tested. Which AC50 did it give?
Answer: The AC50 was 8970 nM (active).

Question: `CCOP(=S)(OCC)Oc1ccc([N+](=O)[O-])cc1` was tested. Which AC50 did it give?
Answer: The AC50 was 10000 nM (active).

Question: Which outcome does the source give for `CCOC(=O)CC(SP(=O)(OC)OC)C(=O)OCC` (stereo not given) here?
Answer: Its outcome is “inactive”.

Question: For `CC(C1CC1)C(O)(Cn1cncn1)c1ccc(Cl)cc1` (stereo not given), which AC50 is on record?
Answer: Its AC50 is 75.5 nM (active).

Question: For `CSc1nc(NC(C)C)nc(NC(C)C)n1`, which AC50 is on record?
Answer: The AC50 was 7910 nM (active).

Question: How did the AC50 turn out when `CC1(C(=O)Nc2ccc(O)c(Cl)c2Cl)CCCCC1` was run?
Answer: Its AC50 is 1370 nM (active).

Question: With `C[Si](Cn1cncn1)(c1ccc(F)cc1)c1ccc(F)cc1` as the compound, how does the AC50 read?
Answer: The AC50 was 173 nM (active).

Question: Which AC50 does the source give for `FC(F)C(F)(F)OCC(Cn1cncn1)c1ccc(Cl)cc1Cl` (stereo not given) here?
Answer: Its AC50 is 257 nM (active).

Question: With `C=C(C)[C@H]1Cc2c(ccc3c2O[C@@H]2COc4cc(OC)c(OC)cc4[C@@H]2C3=O)O1` as the compound, how does the AC50 read?
Answer: The AC50 was 2260 nM (active).

Question: How did the outcome turn out when `CC(=NC#N)N(C)Cc1ccc(Cl)nc1` was run?
Answer: The outcome was “inactive”.

Question: Which AC50 does the source give for `CCCSP(=O)(OCC)Oc1ccc(Br)cc1Cl` (stereo not given) here?
Answer: Its AC50 is 9490 nM (active).

Question: With `COc1cccc(C(=O)NN(C(=O)c2cc(C)cc(C)c2)C(C)(C)C)c1C` as the compound, how does the AC50 read?
Answer: Its AC50 is 2640 nM (active).

Question: Which AC50 does the source give for `CCCOCC(=Nc1ccc(Cl)cc1C(F)(F)F)n1ccnc1` here?
Answer: Its AC50 is 966 nM (active).
